Nine compounds from PubChem BioAssay (NCATS) can be followed below.

Records with an inconclusive call do not appear. Activity calls are given as the source filed them. Calls come from the whole dose curve; as a rule, active = well fitted curve in the direction sought with a large enough effect; inconclusive = small, poorly fitted or top-dose-only effect, or another doubt; inactive = no such curve, though single readings can be large; an effect the other way counts as inactive or inconclusive. Square brackets hold non-standard residues; d marks the D form. Peptide text beside a SMILES is read from it. ξ: configuration not given here. ξL = CC(C)CC(N)C(=O)O

Assay [1] is described as follows: HPAF-II 24hr Apoptosis Induction qHTS against the NCATS CANVASS Library (AID 1347356). An outline of the steps: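 Cells seeded at 500 per well, then compounds pin-transferred in an 11-point concentration series. After 24 hours at 37 degrees C, Caspase-Glo 3/7 was added and luminescence measured following 15 min at room temperature.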
Assay [2] can be described thus: HEK293 18hr Apoptosis Induction qHTS against the NCATS CANVASS Library (AID 1347357). Note: potency is the fitted concentration of half-maximal effect. An outline of the steps: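 HEK293 cells (500/well, DMEM + 10% FBS) treated with an 11-point series for 18 h at 37 degrees C. Caspase-3/7 activity read by Caspase-Glo luminescence after 15 min at room temperature.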
A short description of assay [3]: HEK293 24hr Apoptosis Induction qHTS against the NCATS CANVASS Library (AID 1347359). Note: potency is the fitted concentration of half-maximal effect. An outline of the steps: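 HEK293 cells, 500 per well, exposed to an 11-point compound series for 24 hours at 37 degrees C. Caspase 3/7 activity read by Caspase-Glo luminescence (DEVD substrate) after 15 min at room temperature.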
Assay [4] in a line: HPAF-II 18hr Apoptosis Induction qHTS against the NCATS CANVASS Library (AID 1347360). An outline of the steps: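 HPAF-II cells at 500/well were exposed for 18 h at 37 C to an 11-point compound series. Caspase-3/7 activity was read by Caspase-Glo luminescence after 15 min at RT.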
The subject of assay [5] is NAD(P)H diaphorase (Clostridium kluyveri). Briefly: Diaphorse counterscreen qHTS: Assay Interference Panel against the NCATS CANVASS Library (AID 1347362). An outline of the steps: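 Clostridium kluyveri diaphorase in PBS + 0.01% Tween-20 preincubated 15 min with compounds. Resazurin and NADH then added for 5 min at room temperature in the dark; resorufin fluorescence read (ex 525, em 598).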

In assay [6] the target is Luciferin 4-monooxygenase (Photinus pyralis) (UniProt P08659). Briefly: Firefly luciferase counterscreen qHTS: Assay Interference Panel against the NCATS CANVASS Library (AID 1347363). Note: potency is the fitted concentration of half-maximal effect. An outline of the steps:
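Purified P. pyralis luciferase (0.04 ug/mL, 4x reagent) added to Tris-acetate buffer with 0.013 mM D-luciferin, 0.013 mM ATP and 13.3 mM Mg-acetate; compounds preincubated 15 min, then luminescence read after 5 min, RT.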

Assay [7] is described as follows: KB-3-1 Cancer Cell Toxicity qHTS against the NCATS CANVASS Library (AID 1347366). Note: nearly all actives have a fitted effect of over 75% in size. Note: potency is the fitted concentration of half-maximal effect. Put shortly: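 KB-3-1 cells (500/well) in DMEM with 10% FBS were exposed to compounds for 72 h at 37C. Viability was read by CellTiter-Glo luminescence.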
Assay [8] can be described thus: qHTS for ATAD5 Agonist screened against the NCATS CANVASS Library (AID 1347367).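 Note: luciferase reporter driven by ATAD5 which rises upon DNA damage.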 An outline of the steps: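 Luciferase reporter under ATAD5 control, stably integrated in HEK293T cells (2000/well). Compounds (11 points) incubated 16 h at 37C; viability read first by CellTiter-Fluor, then luminescence reporting ATAD5 activation. MMS positive control.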
A short description of assay [9]: G06 Cancer Cell Toxicity qHTS against the NCATS CANVASS Library (AID 1347368). Note: nearly all actives have a fitted effect of over 60% in size. Note: potency is the fitted concentration of half-maximal effect. An outline of the steps: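 Cells were plated at 500 per well, then compounds were added over an 11-point range. After 72 hr at 37C, CellTiterGlo was added and luminescence measured as ATP content.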
The nature of assay [10]: MCF7 Cancer Cell Toxicity qHTS against the NCATS CANVASS Library (AID 1347369). Note: potency is the fitted concentration of half-maximal effect. An outline of the steps: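 MCF7 cells (500/well) were exposed 72 h at 37 °C to compounds in an 11-point series. Viability was read as ATP content by CellTiterGlo luminescence.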
Assay [11] in a line: qHTS for ATAD5 Antagonist screened against the NCATS CANVASS Library (AID 1347370). Note: nearly all actives have a fitted effect of over 65% in size. Note: potency is the fitted concentration of half-maximal effect. An outline of the steps: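 Compounds (11-point) co-dosed with 10 µM 5-FUrd for 16 h at 37 °C onto HEK293T-ATAD5 luciferase reporter cells. Viability measured by CellTiter-Fluor fluorescence, then ATAD5 reporter signal by luminescence.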
A short description of assay [12]: J3T Cancer Cell Toxicity qHTS against the NCATS CANVASS Library (AID 1347371). Note: potency is the fitted concentration of half-maximal effect. An outline of the steps:
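Luminescence from CellTiterGlo, reporting cellular ATP, serves as the viability measure after 72 hr compound treatment of J3T canine glioma cells seeded at 500 cells/well.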

The target in assay [13] is Nuclear receptor subfamily 1 group I member 3 (Homo sapiens) (UniProt Q14994). Briefly: qHTS for Constitutive Androstane Receptor (CAR) Antagonist screened against the NCATS CANVASS Library (AID 1347372). Note: potency is the fitted concentration of half-maximal effect. An outline of the steps:
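Luminescence readout (ONE-Glo, 30 min RT) of CYP2B6-2.2kb reporter in HepG2-hCAR cells after 24hr, 37C treatment with compound against 50 nM CITCO; CellTiter-Fluor viability read beforehand.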

Assay [14] has the same target. Briefly: qHTS for Constitutive Androstane Receptor (CAR) Agonist screened against the NCATS CANVASS Library (AID 1347373).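 Note: every well also contained 1.5 µM PK11195 alongside the test compound.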 Note: potency is the fitted concentration of half-maximal effect. An outline of the steps:
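Cells were plated and allowed to attach for 4hr, then dosed with compound in an 11-point series alongside 1.5uM PK11195. After 24hr at 37C, viability was measured fluorometrically and CAR-driven CYP2B6 reporter luminescence was recorded.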

Assay [15] can be described thus: 10-beta competent E. coli microbial cell viability qHTS against the NCATS CANVASS Library (AID 1347376). Note: series mostly up to about 46 µM. Put shortly: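 Bacterial suspension diluted to 0.2 OD was dosed with compounds, 11-point series, then held overnight at 37C. BacTiter-Glo reagent was added, and after 20 min at room temperature ATP-dependent luminescence was measured.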
The nature of assay [16]: qHTS for H2AX Agonists against the NCATS CANVASS Library (AID 1347378). Put shortly: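 CHO-K1 cells (1000/well, overnight at 37C) exposed to compounds at several concentrations for 3 hr at 37C, 0.76% DMSO final. Lysates read by TR-FRET (phospho-H2AX S139 Eu-cryptate antibody / H2AX-d2 antibody) after 24 hr at room temperature; 665/615 nm ratio.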
Assay [17] is described as follows: qHTS for Inflammasome Signaling Inhibitors: IL-1-beta AlphaLISA screen against the NCATS CANVASS Library (AID 1347379).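 For Potency: secreted IL-1B measured as AlphaLISA emission at 615 nm; potency is the fitted concentration of half-maximal effect.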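 Note: human THP-1 cells primed with LPS then triggered with ATP.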 Put shortly: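 Secreted IL-1B from human THP-1 cells quantified by AlphaLISA 16 hr after compound addition (final up to 57.5 uM). A 1 hr compound pretreatment preceded inflammasome activation with 250 ng/mL LPS plus 1.25 mM ATP (final).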
The nature of assay [18]: Inflammasome Signaling qHTS Counterscreen: IL-1-beta AlphaLISA counterscreen against the NCATS CANVASS Library (AID 1347381).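 Note: cell-free check with purified IL-1β in medium and no THP-1 cells; series mostly up to about 57 µM.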 An outline of the steps: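 Purified IL-1-beta (4 pg/well) + compound, 11-pt conc. series; acceptor beads 6 ug/mL + biotin-Ab 0.6 nM final, 1 h RT; SA-donor 24 ug/ml final, 30 min dark RT; read ex 680/em 615.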
Assay [19] in a line: Cytotoxicity qHTS for assessment of Hepg2 cells membrane integrity screened against the NCATS CANVASS Library (AID 1347387). Put shortly:
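Cells were seeded at 2000 per well and left overnight to attach. Compounds were pin-transferred to give 0.59 nM - 46 uM in an 11-point series and incubated 5 hr at 37C. CytoTox-ONE reagent was added and, after 10 min at room temperature, fluorescence (ex 560, em 590 nm) was read.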

A short description of assay [20]: Viability qHTS for inhibitors of the SERCaMP assay screened against the NCATS CANVASS Library (AID 1347400). Note: nearly all actives have a fitted effect of over 70% in size. Note: potency is the fitted concentration of half-maximal effect. Put shortly: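 Seed SH-SY5Y-GLuc SERCaMP MJH297 cells at 1000 per well, incubate 4 h, add compounds across an 11-point range, incubate 48 h at 37C, then add CellTiter-Glo and read luminescence.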

Chain of Nuclear receptor subfamily 1 group I member 3 (Homo sapiens) (Q14994 whole entry, looked up): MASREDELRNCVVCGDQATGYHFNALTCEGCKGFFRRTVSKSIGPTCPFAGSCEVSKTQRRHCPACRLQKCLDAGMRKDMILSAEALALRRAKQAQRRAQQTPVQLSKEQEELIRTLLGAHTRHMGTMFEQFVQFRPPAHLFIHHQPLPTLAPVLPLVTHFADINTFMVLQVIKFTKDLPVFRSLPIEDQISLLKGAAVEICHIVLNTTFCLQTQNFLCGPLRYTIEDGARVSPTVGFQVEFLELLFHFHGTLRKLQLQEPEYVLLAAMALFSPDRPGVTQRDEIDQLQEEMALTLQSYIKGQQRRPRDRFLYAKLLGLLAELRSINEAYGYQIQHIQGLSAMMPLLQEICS
Chain of Luciferin 4-monooxygenase (Photinus pyralis) (P08659 whole entry, looked up): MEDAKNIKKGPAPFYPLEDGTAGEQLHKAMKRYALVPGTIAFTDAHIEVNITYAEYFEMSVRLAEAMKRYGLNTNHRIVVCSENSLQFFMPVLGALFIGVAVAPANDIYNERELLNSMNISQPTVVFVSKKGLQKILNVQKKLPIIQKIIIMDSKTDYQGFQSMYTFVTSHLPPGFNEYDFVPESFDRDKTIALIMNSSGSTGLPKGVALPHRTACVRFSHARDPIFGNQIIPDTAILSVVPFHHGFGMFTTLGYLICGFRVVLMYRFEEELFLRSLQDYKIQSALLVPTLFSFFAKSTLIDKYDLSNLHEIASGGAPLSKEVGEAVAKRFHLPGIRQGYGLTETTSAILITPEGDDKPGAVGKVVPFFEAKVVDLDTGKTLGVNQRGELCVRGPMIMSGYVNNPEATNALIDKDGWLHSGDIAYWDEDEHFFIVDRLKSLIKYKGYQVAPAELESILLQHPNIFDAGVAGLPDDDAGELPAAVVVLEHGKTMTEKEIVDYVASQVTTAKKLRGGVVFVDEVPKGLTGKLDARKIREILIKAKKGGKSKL

`C/C=C/[C@H]1[C@H]2C(=O)c3c(O)c(C)c(O)c(C)c3[C@]1(C(=O)O)C(=O)C=C2C`: the result in assay [1], in assay [15], in assay [18] and in assay [19] was inactive. Also, the Potency result in assay [2], in assay [3], in assay [4], in assay [5], in assay [6] and in assay [7] was “inactive” each time. The Potency entry in assay [8], in assay [9], in [10], in assay [11], in assay [12] and in assay [13] was “inactive” throughout. Besides, the Potency result in assay [14], in [16], in assay [17] and in [20] was “inactive” each time.
For `C[C@@]12C[C@@H](C[C@@H]3C(=O)O[C@@H](c4ccoc4)[C@H](OC(=O)c4ccccc4)[C@@H]31)OC2=O`, the result in [1], in assay [15], in assay [18] and in assay [19] was inactive. The Potency entry in [2], in [3], in assay [4], in [5], in assay [6] and in assay [7] was “inactive” throughout. The Potency result in [8], in [9], in assay [10], in assay [11], in assay [12] and in [13] was “inactive” throughout. Further, the Potency result in assay [14], in assay [16], in assay [17] and in assay [20] was “inactive” throughout.
With `O=C1CC(c2ccc(O)cc2)Oc2cc(O)cc(O)c21` (stereo not drawn), the compound was called inactive in [1], in [15], in assay [18] and in assay [19]. The Potency entry in [2], in [3], in assay [4], in assay [5], in assay [6] and in assay [7] was “inactive” in each case. Further, the Potency result in assay [8], in assay [9], in [10], in assay [11], in assay [12] and in assay [13] was “inactive” in each case. Besides, the Potency entry in assay [14], in [16], in [17] and in [20] was “inactive” throughout.
Regarding `C=C(C)C(=O)O[C@H]1C[C@@]2(C)OC(=CC2=O)/C(C)=C\[C@H]2OC(=O)C(=C)[C@H]12`, the compound was classed as inactive in [1], in [15] and in assay [18]. Also, the Potency is 2.96 µM (active) in assay [2]; 2.96 µM (active) in assay [3]; 3.32 µM (active) in assay [7]; 2.09 µM (active) in [9]; 4.16 µM (active) in assay [10]; 2.95 µM (active) in [11]. Also, the Potency in [12] is 1.66 µM (active); in [13] it was 11.7 µM (active); in assay [17] it was 1.37 µM (active); in assay [20] it was 4.8 µM (active). Further, the Potency entry in assay [4], in assay [5], in [6], in [8] and in [14] was “inactive” each time.
In the case of `O=c1cc(-c2ccc(O)cc2)oc2cc(O)c([C@@H]3OC(CO)[C@H](O)[C@@H](O)[C@H]3O)c(O)c12` (stereo partly drawn), the compound was classed as inactive in [1], in assay [15], in [18] and in assay [19]. In addition, the Potency result in assay [2], in assay [3], in assay [4], in assay [5], in [6] and in [7] was “inactive” each time. The Potency result in assay [8], in assay [9], in [10], in assay [11], in assay [12] and in [13] was “inactive” throughout. Also, the Potency entry in assay [14], in [16], in [17] and in [20] was “inactive” each time.
For `CN1CC[C@@]23c4ccccc4N[C@@H]1[C@@]21CCN(C)[C@@H]3Nc2ccccc21`, the compound was classed as inactive in assay [1], in assay [15], in assay [18] and in assay [19]. Also, the Potency entry in [2], in assay [3], in [4], in assay [5], in [6] and in assay [7] was “inactive” throughout. Also, the Potency result in assay [8], in assay [10], in assay [11], in assay [12], in assay [13] and in assay [14] was “inactive” in each case. Moreover, the Potency entry in assay [16] and in assay [20] was “inactive” throughout.
As for `COC(=O)c1cccc2oc(-c3cccc4oc(-c5c(C)cccc5O)nc34)nc12`, the compound was classed as inactive in assay [1], in assay [15], in [18] and in assay [19]. For the same compound, the Potency entry in assay [2], in assay [3], in assay [4], in assay [5], in assay [6] and in assay [7] was “inactive” each time. For the same compound, the Potency entry in assay [8], in assay [10], in assay [12], in [13], in assay [16] and in [17] was “inactive” in each case. Further, the Potency entry in assay [20] was “inactive”. Further, the Potency in assay [11] was 8.31 µM (active).
In the case of `CC[C@@H](C)[C@H]1NC(=O)C(CC(C)C)NC(=O)[C@@H](CC(C)C)NC(=O)[C@H](Cc2c[nH]c3ccccc23)NC(=O)CNC(=O)[C@@H](CC(N)=O)NC1=O` (stereo partly drawn) (cyclo(GW[dL][ξL][dI][dN])), the call in assay [1], in assay [15] and in [18] was inactive. Moreover, the Potency result in assay [2], in [3], in assay [4], in assay [5], in assay [6] and in assay [11] was “inactive” throughout. The Potency entry in [13], in [14], in assay [16] and in assay [17] was “inactive” each time.
With `O=C1CC(c2ccc(O)cc2)Oc2ccccc21` (stereo not drawn), the compound was classed as inactive in assay [1], in assay [18] and in assay [19]. The Potency result in assay [2], in [3], in assay [4], in assay [5], in assay [7] and in assay [8] was “inactive” throughout. The Potency result in [10], in assay [11], in assay [12], in assay [13] and in [16] was “inactive” throughout. The values for the Potency in [6] and in [14] were 5.44 µM (active) and 23.4 µM (active), respectively.
